Data on 91 molecules can be found in PubChem BioAssay AID547 (Emory University Molecular Libraries Screening Center, 2006).

Each structure is given as a SMILES string. “And” between values parts separate entries of the source, which are not always exact repeats. Identical values can stand only once. Out of some 1,300 compounds screened, about 10 (0.8%) were called active. The rule behind the calls is not given here. This excerpt belongs to a sample that is enriched for actives.

The assay deals with Chaperone protein DnaK (Escherichia coli (strain K12)) (UniProt P0A6Y8). Kind of assay: E. coli DnaK chaperone inhibitors, primary screen, luminescence, E. coli K12 (AID 547).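 Note: tested at 10 µM.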 Conditions: DnaK chaperone assay, luminescence read-out; stronger effect = lower value.
Consider `Nc1ccc(CCNc2ncnc3c2ncn3C2OC(CO)C(O)C2O)cc1` (stereo unspecified), for which the luminescence is 2.9e+06 cps (inactive).
For the molecule `CCOC(=O)C12CC1/C(=N/O)c1ccccc1O2` (stereo unspecified), the luminescence is 2.4e+06 cps (inactive).
Next, `Cc1c(C)c2c(c(C)c1O)CCC(C)(CN1CCN(c3cc(N4CCCC4)nc(N4CCCC4)n3)CC1)O2` (stereo unspecified): 2.6e+06 cps (inactive); `CN(C)CCC(c1ccc(Cl)cc1)c1ccccn1` (stereo unspecified): 2.6e+06 cps (inactive); `CC(C)(C)NCC(O)c1cc(O)cc(O)c1` (stereo unspecified): 2.3e+06 cps (inactive).
Next, `COc1cc(C(O)CO)ccc1O` (stereo unspecified): 2.8e+06 cps (inactive); `CCCn1c(=O)c2[nH]c(-c3ccc(OCC(=O)Nc4ccc(C#N)cc4)cc3)nc2n(CCC)c1=O`: 2.3e+06 cps (inactive); `Oc1cc(O)c2c(c1)O[C@H](c1ccc(O)c(O)c1)[C@@H](O)C2`: 2.8e+06 cps (inactive).
Next, `CN=C(N)NCCC[C@H](N)C(=O)O`: 2.2e+06 cps (inactive); `CC#C[C@]1(O)CC[C@H]2[C@@H]3CCC4=CC(=O)CCC4=C3[C@@H](c3ccc(N(C)C)cc3)C[C@@]21C`: 2e+06 cps (inactive); `CN/C(=C\[N+](=O)[O-])NCCSCc1ccc(CN(C)C)o1`: 2.6e+06 cps (inactive).
`OCCN1CCN(CCCN2c3ccccc3Sc3ccc(C(F)(F)F)cc32)CC1`: the luminescence was 2.6e+06 cps (inactive).
Next, `O=C1NC(O)=NC1(c1ccccc1)c1ccccc1`: 2.6e+06 cps (inactive); `CCCCCCCCCCCCCCCC(=O)NCCO`: 2.9e+06 cps (inactive); `NCCCCCC(=O)O`: 2.3e+06 cps (inactive).
Next, `CNCCNS(=O)(=O)c1cccc2cnccc12`: 2.6e+06 cps (inactive).
Next, `C=C[C@H]1CN2CCC1C[C@H]2[C@H](O)c1ccnc2ccc(OC)cc12` (stereo partly specified): 2.4e+06 cps (inactive); `COc1ccc(NC(=O)/C=C/c2ccc(Cl)cc2)cc1`: 2.8e+06 cps (inactive).
Consider `C[C@@H]1C(=O)NC2=Nc3cccc(Cl)c3CN21`, for which the luminescence is 2.4e+06 cps (inactive).
Next, `CN(C)C/C=C(/c1ccc(Br)cc1)c1cccnc1`: 1.8e+06 cps (inactive); `CCCCCCCCCCCCCCCCCC(=O)OC(CC(=O)O)C[N+](C)(C)C` (stereo unspecified): 2.5e+06 cps (inactive).
Next, `O=C(/C=C/c1ccc(O)c(O)c1)OCCc1ccccc1`: 3e+06 cps (inactive).
Next, `CC(=O)NCCc1ccc(O)c(O)c1`: 2.8e+06 cps (inactive).
Regarding `CN1C2CCC1CC(OC(=O)c1c[nH]c3ccccc13)C2` (stereo unspecified), the luminescence is 2.3e+06 cps (inactive).
Next, `COc1ccc(/C=C/C(=O)Nc2ccccc2C(=O)O)cc1OC`: 1.6e+06 cps (active); `CN=C(NC#N)Nc1ccc(C2=NNC(=O)CC2C)cc1` (stereo unspecified): 2.6e+06 cps (inactive).
Next, `CCCCCCCC/C=C\CCCCCCCC(=O)NCCO`: 2.9e+06 cps (inactive); `CN1[C@@H](CC(=O)c2ccccc2)CCC[C@H]1C[C@H](O)c1ccccc1`: 2.6e+06 cps (inactive); `O=c1cc(O)cc(/C=C/c2ccc(O)c(O)c2)o1`: 2.5e+06 cps (inactive).
Next, `CC(C)NCC(O)c1ccc(NS(C)(=O)=O)cc1` (stereo unspecified): 2.3e+06 cps (inactive).
Take `NC(CO)C(=O)NNCc1ccc(O)c(O)c1O` (stereo unspecified): the luminescence was 2.2e+06 cps (inactive).
Next, `NCCCCCCNS(=O)(=O)c1cccc2c(Cl)cccc12`: 2.8e+06 cps (inactive); `O=C1NC(c2cccc([N+](=O)[O-])c2)=CCN1c1ccccc1O`: 3e+06 cps (inactive).
Next, `COc1cccc(-c2cc(=O)c3ccccc3o2)c1N`: 2.2e+06 cps (inactive); `Cc1ccccc1N1CCN(S(=O)(=O)C[C@]23CCC(CC2NC(=O)[C@@H](N)CCS(C)(=O)=O)C3(C)C)CC1` (stereo partly specified): 2.6e+06 cps (inactive).
Next, `CCCCCCCCCCC/C=C\C(C)(C)/C=C\CCCC(=O)O`: 2.3e+06 cps (inactive); `c1ccc(-c2ccccn2)nc1`: 2.6e+06 cps (inactive); `C[C@]12C=CC(=O)C=C1CC[C@@H]1C2=CC[C@]2(C)[C@@H](C(=O)CN3CCN(c4cc(N5CCCC5)nc(N5CCCC5)n4)CC3)CC[C@@H]12`: 2.4e+06 cps (inactive).
For the molecule `N.N.N.N.N.N.N.N.N.N.N.N.N.N.O.O.[Cl-].[Cl-].[Cl-].[Cl-].[Cl-].[Cl-].[Ru+4].[Ru+5].[Ru+5]`, the luminescence was 2.1e+06 cps (inactive).
Next, `Cn1c(=O)c2c(nc(/C=C/c3cccc(Cl)c3)n2C)n(C)c1=O`: 2.6e+06 cps (inactive); `COC(=O)C(N)Cc1ccc(Cl)cc1` (stereo unspecified): 2.2e+06 cps (inactive).
Next, `COCc1nc2c([nH]1)c(=O)n(C)c(=O)n2CC(C)C`: 2.7e+06 cps (inactive); `CC1CNCCN1S(=O)(=O)c1cccc2cnccc12` (stereo unspecified): 3.1e+06 cps (inactive) and 2.6e+06 cps (inactive); `Brc1ccc([C@H]2CN3CCSC3=N2)cc1`: 2.2e+06 cps (inactive).
In the case of `Nc1nc(Cl)nc2c1ncn2[C@@H]1O[C@H](CO)[C@H](O)C1O` (stereo partly specified), the luminescence is 2.7e+06 cps (inactive).
Next, `COc1ccc(-c2ccc(N)[n+](CCCC(=O)O)n2)cc1`: 2.3e+06 cps (inactive); `Cc1cn([C@H]2C=C[C@@H](CO)O2)c(=O)[nH]c1=O`: 2.9e+06 cps (inactive); `O=c1ccc2c(OCCCCc3ccccc3)c3ccoc3cc2o1`: 2.8e+06 cps (inactive).
Next, `CC(=O)N[C@@H](Cc1c[nH]c2ccccc12)C(=O)OCc1cc(C(F)(F)F)cc(C(F)(F)F)c1`: 2.8e+06 cps (inactive); `O=C(O)c1cc2cc(Cc3cccnc3)ccc2o1`: 3.2e+06 cps (inactive); `N[C@@H](Cc1cnc[nH]1)C(=O)O`: 2.9e+06 cps (inactive).
Next, `CCCCCCC/C=C\CCCCCCCCC(=O)O`: 1.7e+06 cps (active); `COc1ccccc1N1CCN(CCCCNS(=O)(=O)c2cccc3c(N(C)C)cccc23)CC1`: 2.1e+06 cps (inactive); `Cc1nc2n(c(=O)c1CCN1CCC(c3noc4cc(F)ccc34)CC1)CCCC2`: 2.6e+06 cps (inactive).
As to `NC(C(=O)N[C@@H]1C(=O)N2C(C(=O)O)=C(Cl)CS[C@H]12)c1ccccc1` (stereo partly specified), the luminescence is 2.8e+06 cps (inactive).
Next, `OC[C@H]1O[C@@H](n2cnc3c(Nc4ccccc4)ncnc32)C(O)[C@H]1O` (stereo partly specified): 2.3e+06 cps (inactive).
Consider `C[C@H](Cc1ccc(O)c(O)c1)[C@@H](C)Cc1ccc(O)c(O)c1`, for which the luminescence is 2e+06 cps (inactive).
Next, `Cc1cn([C@H]2C[C@@H](N=[N+]=[N-])[C@@H](CO)O2)c(=O)[nH]c1=O`: 2.8e+06 cps (inactive).
`Clc1ccc2c(c1)C(N1CCNCC1)=Nc1ccccc1O2`: the luminescence is 3.1e+06 cps (inactive).
Next, `N#C/C(=C\c1c[nH]c2ccccc12)C(=O)c1ccc(O)c(O)c1`: 2.2e+06 cps (inactive); `OC[C@H]1O[C@@H](n2cnc3c(NCCc4ccccc4)ncnc32)C(O)[C@H]1O` (stereo partly specified): 2.2e+06 cps (inactive); `Nc1ncnc2c1nc(Sc1ccc(Cl)cc1)n2C1OC2COP(=O)(O)O[C@@H]2[C@@H]1O` (stereo partly specified): 2.7e+06 cps (inactive).
Next, `N#Cc1cc2nc(O)c(O)nc2cc1[N+](=O)[O-]`: 2.8e+06 cps (inactive); `C[C@H](CS)C(=O)N1CCC[C@H]1C(=O)O`: 2.6e+06 cps (inactive); `O=c1[nH]c2cc([N+](=O)[O-])c([N+](=O)[O-])cc2[nH]c1=O`: 3e+06 cps (inactive).
Consider `NC1(C(=O)O)CCc2cc(C(=O)O)ccc21` (stereo unspecified), for which the luminescence is 2.8e+06 cps (inactive).
`CCCC1O[C@@H]2C[C@H]3[C@@H]4CCC5=CC(=O)C=C[C@]5(C)[C@H]4[C@@H](O)C[C@]3(C)[C@]2(C(=O)CO)O1` (stereo partly specified): the luminescence was 2.4e+06 cps (inactive).
Next, `O=C(O)c1cc(=O)c2ccc(Cl)cc2[nH]1`: 2.8e+06 cps (inactive); `CCCCCCCCCCCCCCCC(=O)NCC(COP(=O)([O-])OCC[N+](C)(C)C)OCC` (stereo unspecified): 1.9e+06 cps (active); `C[C@]12CCC(=O)C=C1CC[C@@H]1[C@@H]2C(=O)C[C@@]2(C)[C@H]1CC[C@]2(O)C(=O)CO`: 2.3e+06 cps (inactive).
Next, `N[C@@H](CCC(=O)N[C@H](CSN=O)C(=O)NCC(=O)O)C(=O)O`: 2.5e+06 cps (inactive); `Cn1cnc2c(NC3CCCC3)ncnc21`: 2.5e+06 cps (inactive); `CCN(CC)C(C)C(=O)N1c2ccccc2Sc2ccccc21` (stereo unspecified): 2.4e+06 cps (inactive).
In the case of `N=S(=O)(O)Cc1noc2ccccc12`, the luminescence was 2.1e+06 cps (inactive).
Next, `NC12CC3CC(CC(C3)C1)C2`: 2.3e+06 cps (inactive).
Next, `CC(C)Cn1c(=O)n(C)c(=O)c2[nH]cnc21`: 2.1e+06 cps (inactive); `O=C(O)C1CN(CCCP(=O)(O)O)CCN1` (stereo unspecified): 2.6e+06 cps (inactive); `CC(C)NC[C@@H](O)c1ccc(O)c(O)c1`: 2.5e+06 cps (inactive).
Next, `CCCCOC(=O)NS(=O)(=O)c1sc(CC(C)C)cc1-c1ccc(Cn2c(CC)nc3c(C)cc(C)nc32)cc1`: 2.5e+06 cps (inactive); `Cn1c(=O)[nH]c2ncn(C)c2c1=O`: 2.8e+06 cps (inactive); `CCc1cccc(N(C)C(N)=Nc2cccc3ccccc23)c1`: 2.4e+06 cps (inactive).
As to `CC(N)(Cc1ccc(O)c(O)c1)C(=O)O` (stereo unspecified), the luminescence was 2.3e+06 cps (inactive).
Next, `Fc1ccc([C@@H]2CCNC[C@H]2COc2ccc3c(c2)OCO3)cc1`: 2.9e+06 cps (inactive).
Take `CC(C)(C)NCC(O)COc1nsnc1N1CCOCC1` (stereo unspecified): the luminescence is 2.3e+06 cps (inactive).
Next, `CN1CCCC1CCOC(C)(c1ccccc1)c1ccc(Cl)cc1` (stereo unspecified): 2.5e+06 cps (inactive).
Next, `NC(=O)c1ccccc1`: 2.5e+06 cps (inactive); `C=C[C@H]1CN2CCC1C[C@@H]2[C@@H](O)c1ccnc2ccc(OC)cc12` (stereo partly specified): 2.3e+06 cps (inactive); `CN1Cc2c(N)cccc2C(c2ccccc2)C1` (stereo unspecified): 2.2e+06 cps (inactive).
As for `O=Nc1c(-c2c(O)[nH]c3ccccc23)[nH]c2ccccc12`, the luminescence is 2.9e+06 cps (inactive).
Next, `CCOC(=O)Nc1ccc(NCc2ccc(F)cc2)nc1N`: 2.9e+06 cps (inactive); `CCCCOc1cc(CC2CNC(=O)N2)ccc1OC` (stereo unspecified): 2.5e+06 cps (inactive).
